Several values for one entry are separate records, joined by “and”; a condition that tells them apart may be missing. Equal entries are not always repeated. Results filed as inconclusive are left out. Entries that show only a call come without a potency. Activity calls are given as the source filed them. Unless noted, calls come from the whole dose curve; as a rule, active = well fitted curve in the direction sought with a large enough effect; inconclusive = small, poorly fitted or top-dose-only effect, or another doubt; inactive = no such curve, though single readings can be large; an effect the other way counts as inactive or inconclusive.
Columns and labels:
[1] = Cell Viability - Mesenchymal (AID 546);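 note: cells exposed to compound for 40 hours before reading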; note: potency is the fitted concentration of half-maximal effect
Method in brief: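 Human renal mesenchymal cells (glomerulus-derived), 1000 cells/well, 5 hr 37 °C pre-incubation; compound 40 hr, 37 °C; CellTiter-Glo, 20 min RT; luminescence; AC50 via Hill equation.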

[2] = Cellular Toxicity (caspase-3) HepG2 (AID 654);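 note: cells exposed to compound for 16 hours before reading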
Method in brief: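 Caspase 3/7 activation is measured as a luminescence increase (aminoluciferin substrate) after 16 h compound exposure of human hepatocarcinoma HepG2 cells. AC50 values are Hill fits, scaled between DMSO baseline and 100 uM tamoxifen stimulation.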

[3] = Cellular Toxicity (caspase-3) Jurkat (AID 655);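 note: cells exposed to compound for 16 h at 37 °C before reading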; note: potency is the fitted concentration of half-maximal effect
Method in brief: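 Luminescent Caspase-Glo 3/7 read-out (20 min, room temperature) after 16 h compound treatment at 37 C of 5000 Jurkat cells per well. AC50 derived by Hill-equation fitting, scaled between DMSO basal and 100 uM tamoxifen stimulation.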

[4] = Cellular Toxicity (caspase-3) HUV-EC-C (AID 656)
Method in brief: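 Luminescent Caspase-Glo 3/7 readout after 16 h, 37 °C compound exposure of HUV-EC-C endothelial cells, 1000 per well, complete medium. AC50 derived by Hill fitting, with DMSO as baseline and 100 uM tamoxifen as full activation.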

[5] = Cellular Toxicity (caspase-3) SHSY5Y (AID 657)
Method in brief: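 Luminescent Caspase-Glo 3/7 read-out, 1 hr room temperature, follows 16 hours of compound treatment of SH-SY5Y cells at 37 °C. Normalization: DMSO basal, 10 uM staurosporine as 100%; AC50 values from Hill-equation concentration-response fits.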

[6] = Cellular Toxicity (caspase-3) BJ (AID 658); details: Potency: caspase-3 activation; note: potency is the fitted concentration of half-maximal effect
Method in brief: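 qHTS, BJ fibroblasts, 1000 cells/well; 5 hr preincubation, 16 hr compound, 37 °C; Caspase-Glo 3/7 reagent, 1 hr RT; luminescence. DMSO = 0%, 10 uM staurosporine = 100%. Hill-equation AC50.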

[7] = Cellular Toxicity (caspase-3) MRC-5 (AID 659); details: Potency: caspase-3 activation; note: potency is the fitted concentration of half-maximal effect
Method in brief: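 MRC-5 fibroblasts, 1500/well; 16 h cpd, 37 °C; Caspase-Glo 3/7, 1 h RT; lumi read. Norm: DMSO = 0%, 10 uM staurosporine = 100%. Hill-fit AC50 from qHTS conc-response.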

[8] = Cellular Toxicity (caspase-3) Mesangial (AID 660);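 note: combined caspase 3 and 7 activity read by Caspase-Glo luminescence; cells exposed to compound for 16 h before the caspase read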
Method in brief: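 Caspase 3/7 activation measured by Caspase-Glo 3/7 luminescence (20 min, room temperature) following 16 h exposure of mesangial cells (1000/well); AC50 from Hill-equation fit, normalized to DMSO and 100 uM tamoxifen.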

[9] = Cellular Toxicity (caspase-3) SK-N-SH (AID 661); details: SK-N-SH caspase-3 activation, qHTS; caspase-3 activation: at 91.7 µM (top of the series), DMSO as zero, staurosporine as full; note: potency is the fitted concentration of half-maximal effect
Method in brief: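 Caspase 3/7 activation was read by luminogenic substrate cleavage after 16 hour treatment of SK-N-SH cells. Signal was scaled between DMSO and 10 uM staurosporine, and concentration-response data were fitted with the Hill equation for AC50.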

[10] = target: 3',5'-cyclic-AMP phosphodiesterase 4B (Homo sapiens) (UniProt Q07343); assay: qHTS Assay for Inhibitors of PDE-IV (AID 607; active = well fitted activation curve with a large enough effect in the main read-out, with a control signal flat, not every such curve was filed as active; note: potency is the fitted concentration of half-maximal effect)
Method in brief: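 ACTOne HEK293 cells carry a modified cAMP-gated CNG channel and express endogenous PDE4; plated 1000 cells/well, compounds up to 22.9 uM final. Membrane-potential dye fluorescence (ex 535/em 590) was read; parental cells received 10 uM forskolin + 100 uM RO 20-1724.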

3',5'-cyclic-AMP phosphodiesterase 4B (Homo sapiens), sequence (Q07343 whole entry, looked up): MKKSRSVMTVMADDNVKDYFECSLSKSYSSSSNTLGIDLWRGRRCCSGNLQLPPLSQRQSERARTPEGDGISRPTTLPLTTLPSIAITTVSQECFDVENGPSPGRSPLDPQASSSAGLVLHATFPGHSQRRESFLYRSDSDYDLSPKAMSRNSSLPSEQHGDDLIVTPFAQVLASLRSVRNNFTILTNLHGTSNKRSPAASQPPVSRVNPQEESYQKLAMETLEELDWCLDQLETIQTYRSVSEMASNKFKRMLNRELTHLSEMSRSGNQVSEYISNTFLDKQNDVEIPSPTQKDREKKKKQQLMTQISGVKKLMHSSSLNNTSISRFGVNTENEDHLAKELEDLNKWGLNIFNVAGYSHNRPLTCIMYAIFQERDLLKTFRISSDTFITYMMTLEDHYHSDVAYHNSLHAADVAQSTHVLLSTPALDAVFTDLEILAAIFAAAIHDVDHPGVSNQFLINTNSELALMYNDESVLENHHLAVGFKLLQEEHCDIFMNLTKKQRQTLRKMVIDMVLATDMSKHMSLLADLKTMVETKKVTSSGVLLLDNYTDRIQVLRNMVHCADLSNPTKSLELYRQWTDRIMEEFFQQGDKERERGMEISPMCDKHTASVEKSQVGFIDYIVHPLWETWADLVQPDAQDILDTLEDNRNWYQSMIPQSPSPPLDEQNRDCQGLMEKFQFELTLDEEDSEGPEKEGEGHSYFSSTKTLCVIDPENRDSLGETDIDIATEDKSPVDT

Row | Compound | Potency [1] | outcome [2] | Potency [3] | outcome [4] | outcome [5] | Potency [6] | Potency [7] | outcome [8] | Potency [9] | Potency [10] | caspase-3 activation [9]
1 | [O]=[Cd] | inactive | inactive | inactive | inactive | inactive | inactive | inactive | inactive | inactive |  | 
2 | S=C=S | inactive | inactive | inactive | inactive | inactive | inactive | inactive | inactive | inactive |  | 
3 | O=C/C=C/c1ccccc1 | inactive | inactive | inactive | inactive | inactive | inactive | inactive | inactive | inactive |  | 
4 | CCOC(=O)c1ccccc1C(=O)OCC | inactive | inactive | inactive | inactive | inactive | inactive | inactive | inactive | inactive |  | 
5 | O=C1C2CC=CCC2C(=O)N1SC(Cl)(Cl)Cl (stereo unspecified) | 25.1 µM (active) and 20 µM (active) | inactive | 1.58 µM (active) | inactive | inactive | inactive | inactive | inactive |  |  | 
6 | C[C@H]1CCC[C@H](O)CCCCCc2cc(O)cc(O)c2C(=O)O1 | inactive | inactive | inactive | inactive | inactive | inactive | inactive | inactive | inactive |  | 
7 | C=CCN=C=S | inactive | inactive | inactive | inactive | inactive | inactive | inactive | inactive | inactive |  | 
8 | O=C1CCO1 | inactive | inactive | inactive | inactive | inactive | inactive | inactive | inactive | inactive |  | 
9 | C[C@]12CCC(=O)C[C@@H]1CC[C@@H]1[C@@H]2CC[C@]2(C)[C@@H](O)CC[C@@H]12 | inactive | inactive | inactive | inactive | inactive | inactive | inactive | inactive | inactive |  | 
10 | NNC(N)=O | inactive | inactive | inactive | inactive | inactive | inactive | inactive | inactive | inactive |  | 
11 | O=CC=O | inactive | inactive | inactive | inactive | inactive | inactive | inactive | inactive | inactive |  | 
12 | CCCCCCCCOC(=O)c1ccccc1C(=O)OCCCCCCCC | inactive | inactive | inactive | inactive | inactive | inactive | inactive | inactive | inactive |  | 
13 | COc1ccc2c(c1OC)C(=O)OC2C1c2cc3c(cc2CCN1C)OCO3 (stereo unspecified) | inactive | inactive | inactive | inactive | inactive | inactive | inactive | inactive | inactive |  | 
14 | O=[N+]([O-])c1ccccc1 | inactive | inactive | inactive | inactive | inactive | inactive | inactive | inactive | inactive |  | 
15 | CC(C)(C)c1cc(O)ccc1O | inactive | inactive | inactive | inactive | inactive | inactive | inactive | inactive | inactive |  | 
16 | O=C(O)C(Cl)(Cl)Cl | inactive | inactive | inactive | inactive | inactive | inactive | inactive | inactive | inactive |  | 
17 | ClC=C(Cl)Cl | inactive | inactive | inactive | inactive | inactive | inactive | inactive | inactive | inactive |  | 
18 | COC1=CC(=O)O[C@@H](/C=C/c2ccccc2)C1 | inactive | inactive | inactive | inactive | inactive | inactive | inactive | inactive | inactive |  | 
19 | O=[N+]([O-])c1ccc(F)c([N+](=O)[O-])c1 | inactive | inactive | inactive | inactive | inactive | inactive | inactive | inactive | inactive |  | 
20 | [Cl-].[Cl-].[Hg+2] | 12.6 µM (active) | inactive | inactive | inactive | inactive | inactive | inactive | inactive | inactive |  | 
21 | O=C1C=CC(=O)C=C1 | inactive | inactive | inactive | inactive | inactive | inactive | inactive | inactive | inactive |  | 
22 | Clc1ccccc1Cl | inactive | inactive | inactive | inactive | inactive | inactive | inactive | inactive | inactive |  | 
23 | O=Cc1ccco1 | inactive | inactive | inactive | inactive | inactive | inactive | inactive | inactive | inactive |  | 
24 | C[C@H]1CC[C@@H]2[C@@H](C)[C@H]3[C@H](C[C@H]4[C@@H]5CC=C6CC(O[C@@H]7O[C@H](CO)[C@H](O)[C@H](O[C@@H]8O[C@H](CO)[C@@H](O)[C@H](O)[C@H]8O)[C@H]7O[C@H]7O[C@@H](C)[C@H](O)[C@@H](O)[C@H]7O)CC[C@]6(C)[C@H]5CC[C@]34C)N2C1 (stereo partly specified) | 31.6 µM (active) | inactive | inactive | inactive | inactive | inactive | inactive | inactive | inactive |  | 
25 | ClCC1CO1 (stereo unspecified) | inactive | inactive | inactive | inactive | inactive | inactive | inactive | inactive | inactive |  | 
26 | O=S1(=O)N(CCN2CC=C(c3c[nH]c4cc(F)ccc34)CC2)c2cccc3c2N1CCC3 |  |  |  |  |  |  |  |  |  | inactive | 

Row | Compound | Potency [1] | outcome [2] | Potency [3] | outcome [4] | outcome [5] | Potency [6] | Potency [7] | outcome [8] | Potency [9] | Potency [10] | caspase-3 activation [9]
27 | ClC(Cl)(Cl)Cl | inactive | inactive | inactive | inactive | inactive | inactive | inactive | inactive | inactive |  | 
28 | CCCN(CCC)CCc1c[nH]c2ccc(C(N)=O)cc12 |  |  |  |  |  |  |  |  |  | inactive | 
29 | C[C@@H]1[C@@H]2Cc3ccc(O)cc3[C@@]1(C)CCN2CC1CC1 |  |  |  |  |  |  |  |  |  | inactive | 
30 | O=c1ccc2[nH]cc(C3=CCNCC3)c2[nH]1 |  |  |  |  |  |  |  |  |  | inactive | 
31 | CN1CCc2cc(O)cc3c2[C@H]1Cc1ccc(O)c(O)c1-3 |  |  |  |  |  |  |  |  |  | inactive | 
32 | Cc1c2ccncc2c(C)c2c1[nH]c1ccccc12 |  |  |  |  |  |  |  |  |  | inactive | 
33 | NNC(=O)c1ccc(O)cc1 |  |  |  |  |  |  |  |  |  | inactive | 
34 | CCCCCl | inactive | inactive | inactive | inactive | inactive | inactive | inactive | inactive | inactive |  | 
35 | CCCN(CCC)[C@@H]1CCc2cccc(O)c2C1 |  |  |  |  |  |  |  |  |  | inactive | 
36 | C[C@@H]1O[C@H](C[N+](C)(C)C)CS1 |  |  |  |  |  |  |  |  |  | 1.26 µM (active) | 
37 | NCCc1c[nH]c2ccc(C(N)=O)cc12 |  |  |  |  |  |  |  |  |  | inactive | 
38 | NC(N)=NOCC[C@H](N)C(=O)O |  |  |  |  |  |  |  |  |  | inactive | 
39 | COc1ccc2[nH]c3c(c2c1)CCNC3 |  |  |  |  |  |  |  |  |  | inactive | 
40 | CC(=O)NBr |  |  |  |  |  |  |  |  |  | inactive | 
41 | [O]=[Cr](=[O])([OH])[O][Cr](=[O])(=[O])[OH] | inactive | inactive | 31.6 µM (active) |  |  | 15.8 µM (active) | 20 µM (active) and 25.1 µM (active) | inactive | 20 µM (active) |  | 80.2% (active)
42 | CCN(CCCl)Cc1ccccc1Br |  |  |  |  |  |  |  |  |  | inactive | 
43 | O=[N+]([O-])c1ccc2nc(N3CCNCC3)ccc2c1 |  |  |  |  |  |  |  |  |  | inactive | 
44 | C[N+](C)(C)CCOC(=O)CBr |  |  |  |  |  |  |  |  |  | inactive | 
45 | CN1CCc2cccc(Cl)c2CC1 |  |  |  |  |  |  |  |  |  | inactive | 
46 | Clc1cc(I)cc(Cl)c1NC1=NCCN1 |  |  |  |  |  |  |  |  |  | inactive | 
47 | O=P(O)(O)C(Cl)(Cl)P(=O)(O)O |  |  |  |  |  |  |  |  |  | inactive | 
48 | CC(C)Nc1ccc(Nc2ccccc2)cc1 |  | inactive | inactive | inactive | inactive | inactive | inactive | inactive | inactive |  | 
49 | CC(C)CCON=O | inactive | inactive | inactive | inactive | inactive | inactive | inactive | inactive | inactive |  | 
50 | Oc1cc(Cl)c(Cl)cc1Cl | inactive | inactive | inactive | inactive | inactive | inactive | inactive | inactive | inactive |  | 
51 | c1ccc2c(N3CCNCC3)cccc2c1 |  |  |  |  |  |  |  |  |  | inactive | 

Source: PubChem BioAssay (NCATS)
